This note sets out measurements from the supplement of paper PMC9694430.

Assay in all cases: thermal shift delta Tm vs DMSO control; higher = stronger stabilization (binding)
What all share (details): 12.5 µM; protein concentration 2 µM

One assay deals with LOC_OS01G57100-cb003. In short, it runs like this:
(§1)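 Purified, E. coli-expressed rice kinase domain constructs were tested by differential scanning fluorimetry in 96-well plates: 19.5 μl of 2 μM kinase in 100 mM potassium phosphate pH 7.5, 150 mM NaCl, 10% glycerol, 5 × SYPRO Orange, plus compound in DMSO. Fluorescence was read from 25°C to 95°C at 0.05°C/s. Melting temperatures came from Boltzmann fits, and the shift is the triplicate mean relative to protein with DMSO alone.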

Another assay has as its system LOC_OS01G60330-cb001. In short, it runs like this: as §1
Another assay deals with LOC_OS01G60700-cb002. In short, it runs like this: as §1
Another assay concerns LOC_OS01G67340-cb003. In a few lines: as §1
The next assay concerns LOC_OS01G70970-cb002. In short, it runs like this:
as §1

A further assay has as its system LOC_OS02G07810-cb001. In a few lines: as §1
The next assay concerns LOC_OS02G08530-cb003. In a few lines:
as §1

For a further assay, the system named is LOC_OS02G14120-cb001. In short, it runs like this: as §1
In a further assay the test system is LOC_OS02G45750-cb003. In a few lines:
as §1

Another assay has as its system LOC_OS02G54510-cb004. In a few lines:
as §1

The test system of a further assay is LOC_OS03G04050-cb001. In a few lines:
as §1

For another assay, the system named is LOC_OS03G12390-cb001. In a few lines:
as §1

The subject of another assay is LOC_OS03G27990-cb004. In short, it runs like this: as §1
Another assay concerns LOC_OS03G50450-cb001. In a few lines: as §1
The next assay relates to LOC_OS03G50810-cb003. In short, it runs like this: as §1
Another assay concerns LOC_OS04G35114-cb001. In a few lines: as §1
The next assay deals with T1, LOC_OS04G38480-cb003.
T1 sequence (whole entry): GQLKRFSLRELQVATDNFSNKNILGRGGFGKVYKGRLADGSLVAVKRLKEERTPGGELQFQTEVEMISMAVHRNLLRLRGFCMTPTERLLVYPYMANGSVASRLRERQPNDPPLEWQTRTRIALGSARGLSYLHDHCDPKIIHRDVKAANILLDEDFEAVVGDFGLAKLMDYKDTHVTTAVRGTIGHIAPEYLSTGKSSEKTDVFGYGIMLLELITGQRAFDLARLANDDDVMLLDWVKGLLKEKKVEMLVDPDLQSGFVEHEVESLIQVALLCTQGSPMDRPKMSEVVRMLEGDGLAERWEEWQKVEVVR
In short, it runs like this: as §1

The next assay has as its system T2, LOC_OS04G41100-cb001.
T2 sequence (whole entry): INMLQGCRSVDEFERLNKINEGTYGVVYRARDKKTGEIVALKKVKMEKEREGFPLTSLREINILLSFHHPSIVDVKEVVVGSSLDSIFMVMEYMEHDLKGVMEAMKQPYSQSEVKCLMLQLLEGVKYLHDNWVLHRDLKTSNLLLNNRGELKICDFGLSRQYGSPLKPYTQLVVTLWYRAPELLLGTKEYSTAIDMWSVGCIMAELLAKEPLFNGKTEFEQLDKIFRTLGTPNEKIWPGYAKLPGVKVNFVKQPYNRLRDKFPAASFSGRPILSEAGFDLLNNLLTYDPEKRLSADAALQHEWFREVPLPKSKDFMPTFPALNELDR
In a few lines: as §1

Another assay deals with LOC_OS01G63280-cb003. In short, it runs like this:
as §1

Another assay has as its system LOC_OS02G17970-cb001. In a few lines: as §1

As to `O=C(O[C@@H]1Cc2c(O)cc(O)cc2O[C@@H]1c1cc(O)c(O)c(O)c1)c1cc(O)c(O)c(O)c1` [(-)-Epigallocatechin Gallate], the “thermal shift delta Tm” value in the assay on LOC_OS01G57100-cb003 is 13.4 °C; with LOC_OS01G60330-cb001, 0.66 °C; in the assay on LOC_OS01G60700-cb002, -5.2 °C; with LOC_OS01G67340-cb003 it was 1 °C; in the assay on LOC_OS01G70970-cb002, -0.02 °C; in the assay on LOC_OS02G07810-cb001 it was 3.56 °C. Besides, the “thermal shift delta Tm” value is -2.15 °C in the assay on LOC_OS02G08530-cb003; 0.07 °C with LOC_OS02G14120-cb001; -1.81 °C in the assay on LOC_OS02G45750-cb003; -0.12 °C in the assay with LOC_OS02G54510-cb004; 0.68 °C in the assay on LOC_OS03G04050-cb001; -1.02 °C in the assay on LOC_OS03G12390-cb001. Also, the “thermal shift delta Tm” value was 0.05 °C in the assay with LOC_OS03G27990-cb004; -0.27 °C in the assay on LOC_OS03G50450-cb001; -1.51 °C with LOC_OS03G50810-cb003; -2.2 °C in the assay with LOC_OS04G35114-cb001; 2.43 °C with LOC_OS04G38480-cb003; 1.15 °C in the assay with LOC_OS04G41100-cb001.

For the compound `COc1cc2nccc(Oc3ccc(NC(=O)NC4CC4)c(Cl)c3)c2cc1C(N)=O` [Lenvatinib (E7080)], the “thermal shift delta Tm” value in the assay on LOC_OS01G57100-cb003 is -0.21 °C; in the assay with LOC_OS01G60330-cb001, 1.52 °C; in the assay on LOC_OS01G60700-cb002, 1.38 °C; in the assay on LOC_OS01G63280-cb003 it was 0.36 °C; with LOC_OS01G67340-cb003, -0.21 °C; in the assay on LOC_OS01G70970-cb002, 0.67 °C. Also, the “thermal shift delta Tm” value with LOC_OS02G07810-cb001 stood at 0.65 °C; with LOC_OS02G08530-cb003, 1.11 °C; in the assay with LOC_OS02G14120-cb001, 0.02 °C; in the assay with LOC_OS02G17970-cb001, 0.27 °C; in the assay on LOC_OS02G45750-cb003, 0.65 °C; in the assay with LOC_OS02G54510-cb004 it was 0.49 °C. The “thermal shift delta Tm” value in the assay with LOC_OS03G04050-cb001 was 0.79 °C; in the assay with LOC_OS03G12390-cb001 it was -0.1 °C; in the assay with LOC_OS03G27990-cb004, 0.31 °C; with LOC_OS03G50450-cb001 it was 0.39 °C; in the assay with LOC_OS03G50810-cb003, 0.26 °C; in the assay with LOC_OS04G35114-cb001, 1.09 °C. For the same compound, the “thermal shift delta Tm” value was determined as 0.48 °C with LOC_OS04G38480-cb003 and 0.18 °C with LOC_OS04G41100-cb001.

In the case of `COc1ccc(Oc2cc(NCCC(F)(F)F)c3ncc(-c4ccc(C(=O)NC5CC5)c(C)c4)n3n2)c(F)c1F`, the “thermal shift delta Tm” value with LOC_OS01G57100-cb003 is -1.23 °C; with LOC_OS01G60330-cb001, 1.27 °C; in the assay on LOC_OS01G60700-cb002 it was -0.2 °C; with LOC_OS01G63280-cb003, 0.82 °C; in the assay with LOC_OS01G67340-cb003, 1 °C; with LOC_OS01G70970-cb002, 0.18 °C. Further, the “thermal shift delta Tm” value with LOC_OS02G07810-cb001 was 1.17 °C; in the assay on LOC_OS02G08530-cb003, 0.66 °C; with LOC_OS02G14120-cb001 it was -0.01 °C; in the assay with LOC_OS02G17970-cb001, 1.28 °C; with LOC_OS02G45750-cb003 it was 0.77 °C; in the assay on LOC_OS02G54510-cb004, 0.01 °C. For the same compound, the “thermal shift delta Tm” value was found to be 0.48 °C with LOC_OS03G04050-cb001; 0.31 °C in the assay with LOC_OS03G12390-cb001; 0.55 °C in the assay with LOC_OS03G27990-cb004; 0.46 °C in the assay with LOC_OS03G50450-cb001; 1.7 °C in the assay on LOC_OS03G50810-cb003; 1.1 °C in the assay on LOC_OS04G35114-cb001. Besides, the “thermal shift delta Tm” value turned out to be 1.64 °C in the assay on LOC_OS04G38480-cb003 and 0.4 °C in the assay with LOC_OS04G41100-cb001.

Take `O=c1c(O)c(-c2cc(O)c(O)c(O)c2)oc2cc(O)cc(O)c12` [Myricetin]: the “thermal shift delta Tm” value is 7.25 °C with LOC_OS01G57100-cb003; 8.95 °C in the assay with LOC_OS01G60330-cb001; -2.19 °C in the assay on LOC_OS01G60700-cb002; 2.79 °C in the assay with LOC_OS01G67340-cb003; 2.23 °C in the assay on LOC_OS01G70970-cb002; 2.22 °C with LOC_OS02G07810-cb001. Further, the “thermal shift delta Tm” value was 2.57 °C in the assay with LOC_OS02G08530-cb003; 2.73 °C in the assay on LOC_OS02G14120-cb001; 5.74 °C in the assay on LOC_OS02G17970-cb001; 0.6 °C in the assay with LOC_OS02G45750-cb003; -0.42 °C in the assay with LOC_OS02G54510-cb004; 1.12 °C in the assay on LOC_OS03G04050-cb001. The “thermal shift delta Tm” value is 1.2 °C with LOC_OS03G12390-cb001; 1.89 °C in the assay with LOC_OS03G27990-cb004; 2.61 °C in the assay with LOC_OS03G50450-cb001; -0.73 °C in the assay with LOC_OS03G50810-cb003; 2.51 °C with LOC_OS04G35114-cb001; 3.89 °C in the assay on LOC_OS04G38480-cb003. Also, the “thermal shift delta Tm” value in the assay on LOC_OS04G41100-cb001 was determined as 0.92 °C.

With `CC(C)=CC[C@@H](O)C1=CC(=O)c2c(O)ccc(O)c2C1=O` [Shikonin], the “thermal shift delta Tm” value with LOC_OS01G60330-cb001 is -0.94 °C; in the assay on LOC_OS01G60700-cb002, 3.41 °C; in the assay with LOC_OS01G67340-cb003 it was -2.36 °C; in the assay on LOC_OS01G70970-cb002, -5.42 °C; in the assay with LOC_OS02G07810-cb001, 0.63 °C; in the assay on LOC_OS02G08530-cb003, -0.15 °C. The “thermal shift delta Tm” value with LOC_OS02G14120-cb001 is -4.81 °C; in the assay on LOC_OS02G17970-cb001 it was 3.84 °C; in the assay on LOC_OS02G45750-cb003 it was 0 °C; in the assay on LOC_OS02G54510-cb004, -0.56 °C; in the assay on LOC_OS03G04050-cb001, 0.62 °C; with LOC_OS03G12390-cb001 it was -4.26 °C. For the same compound, the “thermal shift delta Tm” value is -2.32 °C in the assay on LOC_OS03G27990-cb004; -1.22 °C with LOC_OS03G50450-cb001; 0 °C in the assay with LOC_OS03G50810-cb003; 3.21 °C in the assay with LOC_OS04G35114-cb001; -2.82 °C in the assay on LOC_OS04G38480-cb003; -0.35 °C in the assay with LOC_OS04G41100-cb001.
